TRb-SRC2 inh: TRbeta-SRC2 interaction inhibition | TRbeta-SRC2 peptide binding, fluorescence polarization; receptor liganded with 1 µM T3 | Potency, µM (highest dose often 106 µM), inactives show at the top dose activity change, negative = inhibition, usual class: inhibitors | 0.065% of 280,000 active | AID 1469;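 note: potency is the fitted concentration of half-maximal effect; plate controls were bound peptide for no effect and peptide without receptor for full effect; nearly all actives have a fitted effect of over 50% in size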
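Quantitative HTS by FP: 0.6 uM TRb LBD, 20 nM labeled SRC2 20-mer, 1 uM T3, 5% DMSO; 5 hr ambient incubation; % activity per concentration and potencies from concentration series.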
Eya2 phos inh: blocks the phosphatase activity of human Eya2; O00167; 0.006% of 330,000 active; AID 488837; Potency, µM (highest dose often 76.9 µM), for the others: top-dose activity, negative = inhibition, most hits filed as inhibitors; recombinant Eya2, OMFP fluorescence dephosphorylation (OMFP is methylfluorescein phosphate); note: potency is the fitted concentration of half-maximal effect; % is set by controls: 0 for no effect and ±100 for the full control effect
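Eya2 protein (added as 0.2 uM solution) was preincubated with compound for 10 min at ambient temperature in 50 mM HEPES pH 7.5, 50 mM NaCl, 5 uM MgCl2, 0.05% BSA, 1 mM DTT. OMFP (added at 50 uM) then reacted 10 min; fluorescence read at 485/525 nm.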
TR SRC2 fluor cs: counter-screen for TRb-SRC2 inhibitors: fluorescence interference; TRb/SRC2 Texas Red total fluorescence interference; Potency, µM (top dose mostly 106 µM), inactives show top-dose fluorescence change, negative = quenching; 0.29% of 280,000 active; AID 1479; active = well fitted curve in either direction with a large enough effect; inconclusive = small, poorly fitted or top-dose-only effect; note: potency is the fitted concentration of half-maximal effect; % is set by controls: 0 for no effect and ±100 for the full control effect
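Flags fluorescent or light-absorbing compounds by total fluorescence, S + 2P, at 555 nm excitation and 632 nm emission. Mixture: 20 nM Texas Red SRC2 peptide, 0.6 uM human TRb LBD, 1 uM T3, 5% DMSO; compound exposure 5 h at ambient temperature.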
CBFb RUNX1 block: CBF-beta/RUNX1 interaction disruption. Q01196+Q13951. AlphaScreen CBFb-His/RUNX1-biotin binding, biochemical. Potency, µM (top dose mostly 59.8 µM), for the others: top-dose activity, negative = inhibition, hits mostly inhibitors. 230,000 tested, under 10 active. AID 1477; note: % of control where 0% means no effect
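Bead-based AlphaScreen assay; binding partners His-tagged CBF-beta and biotinylated RUNX1 at 30 nM each. Compound exposure 15 min after a 20-min protein preincubation; bead step 90 min; all steps at room temperature.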
TSHR antagonist: human thyrotropin receptor antagonism; P16473; TSHR-expressing cells, TSH-stimulated cAMP HTRF, 2 h; active compounds read low; activity change, negative = inhibition, % at 11.5 µM; 0.2% of 330,000 active;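 active = activity change below a set negative limit, meaning inhibition stronger than a set level, cut at about -70% in these data; inconclusive = activity change between two set negative limits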; note: % is set by controls: 0 for no effect and ±100 for the full control effect
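TSHR-expressing cells were treated with compounds, then stimulated with TSH at EC80 (4nM final) for 2 hours at 37 deg C. Cellular cAMP was measured by HTRF competition between lysate cAMP and cAMP-d2 for a cryptate-labelled anti-cAMP antibody.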
USP2a block: blocks human ubiquitin-specific protease USP2a. O75604. USP2 core, Ub-CHOP2 coupled fluorogenic reporter, 485/531. Potency, µM (series often up to 38.3 µM), for inactives: at the top dose activity change, negative = inhibition, usual class: inhibitors. 0.01% of 330,000 active. AID 463254;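 note: potency is the fitted concentration of half-maximal effect; plate controls were DMSO wells for no effect and full inhibition by NEM control for full effect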
Target sequence (O75604 whole entry, looked up): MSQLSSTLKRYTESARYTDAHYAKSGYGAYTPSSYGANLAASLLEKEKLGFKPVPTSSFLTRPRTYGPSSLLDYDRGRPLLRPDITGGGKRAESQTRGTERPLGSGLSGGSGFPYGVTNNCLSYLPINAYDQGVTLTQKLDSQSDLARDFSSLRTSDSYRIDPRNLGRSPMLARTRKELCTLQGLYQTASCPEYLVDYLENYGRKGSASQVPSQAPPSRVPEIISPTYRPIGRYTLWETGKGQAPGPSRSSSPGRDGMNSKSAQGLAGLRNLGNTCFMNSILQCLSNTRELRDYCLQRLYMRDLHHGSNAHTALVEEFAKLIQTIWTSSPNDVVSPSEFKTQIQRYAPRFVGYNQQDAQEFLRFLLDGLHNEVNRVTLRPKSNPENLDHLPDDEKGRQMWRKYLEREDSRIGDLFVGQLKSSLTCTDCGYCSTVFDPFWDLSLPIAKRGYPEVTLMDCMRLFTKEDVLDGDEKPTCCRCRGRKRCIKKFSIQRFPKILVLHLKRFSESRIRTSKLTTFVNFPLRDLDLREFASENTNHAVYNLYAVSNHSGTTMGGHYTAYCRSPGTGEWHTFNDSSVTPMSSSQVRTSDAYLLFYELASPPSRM
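USP2 core (10nM final) preincubated 30min RT with compound in 20mM Tris-HCl pH 8.0, 2mM CaCl2, 2mM beta-mercaptoethanol, 0.05% CHAPS; 25nM Ub-CHOP2 plus 25nM reporter substrate added, fluorescence (Ex485/Em531) read after 60min.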
* hit, by the source's call; [ ] = dose if it differs, or a comment. Shown are actives, neighbours in structure and some others; about 0.38% of the full set was active somewhere. Unless noted, calls come from the whole dose curve; as a rule, active = well fitted curve in the direction sought with a large enough effect; inconclusive = small, poorly fitted or top-dose-only effect, or another doubt; inactive = no such curve, though single readings can be large; an effect the other way counts as inactive or inconclusive.

Screening O=C(NCCc1csc(-c2ccccc2)n1)c1c(F)cccc1Cl returned TRb-SRC2 inh 4%, Eya2 phos inh 10%, TR SRC2 fluor cs -1%, CBFb RUNX1 block 7%, TSHR antagonist -8 and USP2a block 1%.
CC(C)(C)NC(=O)C(c1ccc(O)cc1)N(Cc1ccccc1)C(=O)CCC(=O)Nc1nccs1 (stereo not given) was read as Eya2 phos inh -18%, TSHR antagonist -98* and USP2a block 3%.
For CCCC[C@H]1CCCO[C@@](C(=O)NCc2ccc(C)o2)(C(F)(F)F)C1 the results were TRb-SRC2 inh 2%, TR SRC2 fluor cs 0% and CBFb RUNX1 block 2%.
COc1ccc(-c2cn3c(n2)sc2cc(C(=O)Nc4cc(OC)cc(OC)c4)ccc23)cc1 was read as TRb-SRC2 inh -15% and TR SRC2 fluor cs 0.0007µM*[quencher].
CCCS(=O)(=O)N1CC(=O)N(c2ccc(Cl)cc2C)C(C)(C(=O)NC2CCCC2)C1 (stereo not given) was read as TRb-SRC2 inh -5% and TR SRC2 fluor cs 28µM*[quencher].
Cc1ccc(-c2nc(-c3ccncc3)no2)c(Cl)c1 was read as Eya2 phos inh 4%, TSHR antagonist -5 and USP2a block 1%.
Screening CCOC(=O)c1c(C)oc2ncnc(N3CCN(c4ccc(C)cc4C)CC3)c12 returned TRb-SRC2 inh 4% and TR SRC2 fluor cs 1%.
CCC(/C=C1\Sc2ccc(OC)cc2N1CC)=C\c1sc2ccc(OC)cc2[n+]1CCCS(=O)(=O)[O-] was read as TRb-SRC2 inh inconclusive, Eya2 phos inh -12%, TR SRC2 fluor cs 40µM*[fluorescent], CBFb RUNX1 block -17%, TSHR antagonist -19 and USP2a block -3%.
For O[N+]1=CC=CCC1=S.On1ccccc1=S.[Zn] the results were TRb-SRC2 inh 1%, TR SRC2 fluor cs 0% and CBFb RUNX1 block -4%.
`COc1ccc(N2CCN(C(c3ccccc3)c3sc4nc(-c5ccco5)nn4c3O)CC2)cc1` (stereo not given) gave TRb-SRC2 inh -12% and TR SRC2 fluor cs -3%.
Screening Cc1c(N/N=C(\C#N)C(=O)c2ccccc2)c(=O)n(-c2ccccc2)n1C returned TRb-SRC2 inh -12%, Eya2 phos inh -2%, TR SRC2 fluor cs 2.2µM*[quencher], CBFb RUNX1 block -1%, TSHR antagonist 1 and USP2a block 2%.
For Cc1cc(C)cc(NC(=O)CN(C)S(=O)(=O)c2ccc3[nH]c4c(c3c2)CCCC4)c1 the results were TRb-SRC2 inh 4% and TR SRC2 fluor cs 1%.
For CCCNC(=O)Cn1c(=O)n(C)c2ccccc21 the results were TRb-SRC2 inh 32µM*, Eya2 phos inh 1%, TR SRC2 fluor cs 45µM*[fluorescent], CBFb RUNX1 block 18%, TSHR antagonist 20 and USP2a block 1%.
`CC(C)(C)OC(=O)NCCc1nnc(S(=O)(=O)Cc2ccc(Cl)cc2Cl)o1` gave TRb-SRC2 inh 2%, Eya2 phos inh 21%, TR SRC2 fluor cs -3%, CBFb RUNX1 block -12%, TSHR antagonist -78* and USP2a block 6%.
CCCCN(Cc1ccccc1)c1ncnc2nc[nH]c12 was read as TRb-SRC2 inh -1%, Eya2 phos inh -2%, TR SRC2 fluor cs -1%, CBFb RUNX1 block 1%, TSHR antagonist -70* and USP2a block 1%.
`O=c1oc(=O)c2cc3c(=O)oc(=O)c3cc12` gave TRb-SRC2 inh 10%[201 µM] and TR SRC2 fluor cs 0%[201 µM].
Screening Cc1cc(O)c(-c2ccnc3cc(-c4ccccc4)nn23)cc1Cl returned TRb-SRC2 inh -6% and TR SRC2 fluor cs 11µM*[quencher].
For Cc1cccc(NC(=O)Cn2c(=O)n(CCc3ccccc3)c(=O)c3sc4ccccc4c32)c1 the results were TRb-SRC2 inh -8% and TR SRC2 fluor cs 0%.
For O=C(c1cccc(F)c1)N1CCN(Cc2ccc3c(c2)OCO3)CC1 the results were Eya2 phos inh -1%, TSHR antagonist -42 and USP2a block -1%.
`CCc1ccc(OCC(=O)NCC(c2ccc(OC)cc2)N2CCOCC2)cc1` (stereo not given) gave TRb-SRC2 inh -1% and TR SRC2 fluor cs -11%.
NC(=O)c1sc2nc3c(c(-c4ccco4)c2c1N)CCCC3 was read as TRb-SRC2 inh 7%, Eya2 phos inh -3%, TR SRC2 fluor cs -4%, CBFb RUNX1 block 6%, TSHR antagonist -1 and USP2a block -1%.
C=CCc1ccccc1OCC(O)CN1CCN(c2ccccc2)CC1 (stereo not given) was read as TRb-SRC2 inh inconclusive and TR SRC2 fluor cs 1.6µM*[quencher].
Screening COc1ccc(CCn2c3c(c(=O)[nH]c2=O)C(NC(=O)c2ccc(C(C)(C)C)cc2)(C(F)(F)F)C(=O)N3)cc1OC (stereo not given) returned TRb-SRC2 inh 0% and TR SRC2 fluor cs -39%.
For CC(=O)N1c2ccccc2C(C)(c2ccccc2)CC1(C)C (stereo not given) the results were TRb-SRC2 inh -5%, Eya2 phos inh -16%, TR SRC2 fluor cs -8%, CBFb RUNX1 block 4%, TSHR antagonist -78* and USP2a block -6%.
For COC1=C(OC)C(=O)c2ccccc2C1=O the results were TRb-SRC2 inh 1%, Eya2 phos inh inconclusive, TR SRC2 fluor cs -2%, CBFb RUNX1 block 2% and TSHR antagonist 14.
COc1ccc2[nH]c3c(N4CC(C)OC(C)C4)ncnc3c2c1 (stereo not given) was read as TRb-SRC2 inh -15%, Eya2 phos inh 14%, TR SRC2 fluor cs -5%, CBFb RUNX1 block 0%, TSHR antagonist -11 and USP2a block -1%.
`CCn1cc2nc(SCC(=O)Nc3ccc(OC)c(OC)c3)n(Cc3ccc(OC)cc3)c(=O)c2n1` gave Eya2 phos inh -3%, TSHR antagonist 16 and USP2a block 2%.
For O=C1NC(=Nc2ccccc2)S/C1=C\C=C\c1ccco1 the results were TRb-SRC2 inh 6%, Eya2 phos inh 1%, TR SRC2 fluor cs 1%, CBFb RUNX1 block -2%, TSHR antagonist 1 and USP2a block 5.6µM*.
COc1ccc(CNc2ncnc3ccc(-c4c(C)noc4C)cc23)cc1 was read as TRb-SRC2 inh -2%, TR SRC2 fluor cs -2% and CBFb RUNX1 block -3%.
For CCc1oc2ccccc2c1C(=O)c1cc(Br)c(O)c(Br)c1 the results were TRb-SRC2 inh 6%, Eya2 phos inh 4%, TR SRC2 fluor cs -6%, CBFb RUNX1 block -8%, TSHR antagonist -70* and USP2a block -2%.
`CC(=O)N1c2ccc(S(=O)(=O)NCC3CCC(C(=O)Nc4cc(C)ccc4C)CC3)cc2CC1C` (stereo not given) gave TRb-SRC2 inh -6% and TR SRC2 fluor cs 0%.

Screening data deposited in PubChem BioAssay by National Center for Advancing Translational Sciences (NCATS).
